Test results: PubChem BioAssay AID1159580 (chemical genetic matrix, 2015)
In all, about 5,500 compounds went through this assay and about 2,000 (36%) were called active. Inconclusive results (about 18%) are left out. Cut-off read from the data, not from the text of the source: active = normalized growth mostly below about 0.91 (no sharp cut-off); inconclusive = no clear call, values can overlap the other calls; inactive = mostly above about 0.92. The list shows a part of the results.

Assay: chemical genetic growth profiling, strain panel (AID 1159580);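 note: tested at 20 µM; growth read once vehicle control cultures reached saturation at 30 °C; 1 = growth at the plate median or of vehicle wells; lower values mean less growth of the strain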
Conditions: growth OD

Measured: normalized growth

COC(C)(C)CCC[C@H](C)C/C=C/C(C)=C/C(=O)OC(C)C
inactive: S. cerevisiae deletion strains, locus YJR075W, strain HOC1, stronger effect = lower value 1.02 | S. cerevisiae deletion strains, locus YKL009W, strain mrt4, stronger effect = lower value 0.979 | S. cerevisiae deletion strains, locus YKL068W, stronger effect = lower value 1.01 | S. cerevisiae deletion strains, locus YKL085W, strain MDH1 (second series), stronger effect = lower value 1 | S. cerevisiae deletion strains, locus YKL085W, strain MDH1, stronger effect = lower value 1 | S. cerevisiae deletion strains, locus YKL160W, strain elf1, stronger effect = lower value 1.02 | S. cerevisiae deletion strains, locus YKL190W, strain CNB1, stronger effect = lower value 0.985 | S. cerevisiae deletion strains, locus YKR001C, strain vps1, stronger effect = lower value 1.03 | S. cerevisiae deletion strains, locus YKR026C, strain gcn3, stronger effect = lower value 1.02 | S. cerevisiae deletion strains, locus YKR091W, strain srl3, stronger effect = lower value 1.02 | S. cerevisiae deletion strains, locus YLL001W, strain dnm1, stronger effect = lower value 1.01 | S. cerevisiae deletion strains, locus YLL026W, stronger effect = lower value 1.01 | S. cerevisiae deletion strains, locus YLL041C, strain sdh2, stronger effect = lower value 1 | S. cerevisiae deletion strains, locus YLR027C, strain aat2, stronger effect = lower value 1.01 | S. cerevisiae deletion strains, locus YLR039C, strain RIC1, stronger effect = lower value 1.04 | S. cerevisiae deletion strains, locus YLR058C, strain SHM2, stronger effect = lower value 1 | S. cerevisiae deletion strains, locus YLR102C, strain apc9, stronger effect = lower value 1.02 | S. cerevisiae deletion strains, locus YLR113W, strain HOG1, stronger effect = lower value 0.971 | S. cerevisiae deletion strains, locus YLR221C, strain rsa3, stronger effect = lower value 0.973 | S. cerevisiae deletion strains, locus YLR258W, strain gsy2, stronger effect = lower value 1.03 | S. cerevisiae deletion strains, locus YLR262C, strain YPT6 (second series), stronger effect = lower value 0.953 | S. cerevisiae deletion strains, locus YLR262C, strain YPT6, stronger effect = lower value 1.06 | S. cerevisiae deletion strains, locus YLR268W, strain sec22, stronger effect = lower value 1.05 | S. cerevisiae deletion strains, locus YLR320W, strain mms22, stronger effect = lower value 0.992 | S. cerevisiae deletion strains, locus YLR330W, strain CHS5, stronger effect = lower value 1.01 | S. cerevisiae deletion strains, locus YLR342W, strain FKS1 (second series), stronger effect = lower value 1.02 | S. cerevisiae deletion strains, locus YLR342W, strain FKS1, stronger effect = lower value 1.01 | S. cerevisiae deletion strains, locus YLR357W, strain rsc2, stronger effect = lower value 1.01 | S. cerevisiae deletion strains, locus YLR370C, strain arc18, stronger effect = lower value 0.997 | S. cerevisiae deletion strains, locus YLR371W, strain rom2, stronger effect = lower value 1.04 | S. cerevisiae deletion strains, locus YLR384C, strain iki3, stronger effect = lower value 1 | S. cerevisiae deletion strains, locus YLR418C, strain cdc73, stronger effect = lower value 1.05 | S. cerevisiae deletion strains, locus YML016C, strain PPZ1, stronger effect = lower value 1.02 | S. cerevisiae deletion strains, locus YML032C, strain rad52, stronger effect = lower value 1.03 | S. cerevisiae deletion strains, locus YML120C, strain ndi1, stronger effect = lower value 1.01 | S. cerevisiae deletion strains, locus YML124C, strain tub3, stronger effect = lower value 1.03 | S. cerevisiae deletion strains, locus YMR058W, strain fet3, stronger effect = lower value 1.01 | S. cerevisiae deletion strains, locus YMR078C, strain ctf18, stronger effect = lower value 1.02 | S. cerevisiae deletion strains, locus YMR125W, strain sto1, stronger effect = lower value 1.02 | S. cerevisiae deletion strains, locus YMR129W, stronger effect = lower value 1.01 | S. cerevisiae deletion strains, locus YMR205C, strain PFK2, stronger effect = lower value 0.979 | S. cerevisiae deletion strains, locus YMR223W, strain ubp8, stronger effect = lower value 1.02 | S. cerevisiae deletion strains, locus YMR231W, strain pep5, stronger effect = lower value 1.03 | S. cerevisiae deletion strains, locus YMR263W, strain SAP30, stronger effect = lower value 1.01 | S. cerevisiae deletion strains, locus YMR307W, strain GAS1, stronger effect = lower value 1 | S. cerevisiae deletion strains, locus YNL067W, strain RPL9B, stronger effect = lower value 1.01 | S. cerevisiae deletion strains, locus YNL071W, strain lat1, stronger effect = lower value 1.01 | S. cerevisiae deletion strains, locus YNL128W, strain TEP1, stronger effect = lower value 1.01 | S. cerevisiae deletion strains, locus YNL153C, strain GIM3, stronger effect = lower value 1.01 | S. cerevisiae deletion strains, locus YNL183C, strain NPR1, stronger effect = lower value 0.891 | S. cerevisiae deletion strains, locus YNL209W, strain ssb2, stronger effect = lower value 0.998 | S. cerevisiae deletion strains, locus YNL233W, strain BNI4, stronger effect = lower value 1.02 | S. cerevisiae deletion strains, locus YNL248C, strain rpa49, stronger effect = lower value 0.996 | S. cerevisiae deletion strains, locus YNL250W, strain rad50, stronger effect = lower value 1.03 | S. cerevisiae deletion strains, locus YNL271C, strain bni1, stronger effect = lower value 1.03 | S. cerevisiae deletion strains, locus YNL298W, strain CLA4, stronger effect = lower value 1.03 | S. cerevisiae deletion strains, locus YNL307C, strain MCK1, stronger effect = lower value 1.04 | S. cerevisiae deletion strains, locus YNL322C, strain KRE1 (second series), stronger effect = lower value 1.05 | S. cerevisiae deletion strains, locus YNL322C, strain KRE1, stronger effect = lower value 1 | S. cerevisiae deletion strains, locus YNR049C, strain mso1, stronger effect = lower value 1.02 | S. cerevisiae deletion strains, locus YNR052C, strain pop2, stronger effect = lower value 1.02 | S. cerevisiae deletion strains, locus YOL006C, strain TOP1, stronger effect = lower value 1.07 | S. cerevisiae deletion strains, locus YOL012C, strain htz1 1.31 | S. cerevisiae deletion strains, locus YOL147C, strain pex11, stronger effect = lower value 1.02 | S. cerevisiae deletion strains, locus YOR001W, strain rrp6, stronger effect = lower value 0.987 | S. cerevisiae deletion strains, locus YOR061W, strain CKA2, stronger effect = lower value 1.01 | S. cerevisiae deletion strains, locus YOR069W, strain VPS5, stronger effect = lower value 1 | S. cerevisiae deletion strains, locus YOR070C, strain gyp1, stronger effect = lower value 0.993 | S. cerevisiae deletion strains, locus YOR080W, strain dia2, stronger effect = lower value 1.02 | S. cerevisiae deletion strains, locus YOR083W, strain WHI5, stronger effect = lower value 1.01 | S. cerevisiae deletion strains, locus YOR106W, strain vam3, stronger effect = lower value 0.948 | S. cerevisiae deletion strains, locus YOR136W, strain idh2, stronger effect = lower value 1.02 | S. cerevisiae deletion strains, locus YOR144C, strain elg1, stronger effect = lower value 1.02 | S. cerevisiae deletion strains, locus YOR184W, strain ser1, stronger effect = lower value 1.04 | S. cerevisiae deletion strains, locus YOR231W, strain MKK1, stronger effect = lower value 0.984 | S. cerevisiae deletion strains, locus YOR265W, strain rbl2, stronger effect = lower value 1.03 | S. cerevisiae deletion strains, locus YOR270C, strain vph1, stronger effect = lower value 0.931 | S. cerevisiae deletion strains, locus YOR290C, strain snf2, stronger effect = lower value 1.08 | S. cerevisiae deletion strains, locus YOR316C, strain cot1, stronger effect = lower value 1.02 | S. cerevisiae deletion strains, locus YPL051W, strain arl3, stronger effect = lower value 1 | S. cerevisiae deletion strains, locus YPL055C, strain LGE1, stronger effect = lower value 1.01 | S. cerevisiae deletion strains, locus YPL078C, strain atp4, stronger effect = lower value 1 | S. cerevisiae deletion strains, locus YPL106C, strain sse1, stronger effect = lower value 1.05 | S. cerevisiae deletion strains, locus YPL240C, strain hsp82, stronger effect = lower value 1.01 | S. cerevisiae deletion strains, locus YPL241C, strain CIN2, stronger effect = lower value 0.999 | S. cerevisiae deletion strains, locus YPL256C, strain CLN2, stronger effect = lower value 0.992 | S. cerevisiae deletion strains, locus YPR119W, strain clb2, stronger effect = lower value 1.02 | S. cerevisiae deletion strains, locus YPR141C, strain kar3, stronger effect = lower value 1.03 | S. cerevisiae deletion strains, locus YPR163C, strain tif3, stronger effect = lower value 1.04 | S. cerevisiae deletion strains, locus YPR167C, strain met16, stronger effect = lower value 1.02 | S. cerevisiae deletion strains, strain wtn01, stronger effect = lower value 1.05 | S. cerevisiae strains, strain wild type, stronger effect = lower value 1.01
